Experiment [1] can be described thus: inhibitors of TNFa-induced NFkB p65 translocation, primary screen, imaging, HUVEC, MLSMR starter and 10KST1 sets (AID 438;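 active means inhibition above 20% together with a positive visual image hit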;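 further: compound added about 3h40 before a 20 min TNFalpha stimulation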;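 on inhibition: signal is the nuclear over cytoplasmic p65 intensity ratio per well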). As to conditions: HUVEC TNFa-induced p65 nuclear translocation; cell count: measured here: nuclei count (cytotoxicity indicator), at 2.08 µM; inhibition: at 2 µM, stronger effect = higher value, 0% TNFa-plus-vehicle, 100% no-TNFa wells.
Experiment [2] in a line: reduction of polyQ htt aggregates in cells – imaging, exon1htt(103Q)mCFP cells, high-content imaging, primary screen (AID 483;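 active means visual image review flags a hit and inhibition of aggregation exceeds 20%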;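 further: compound exposure lasted 3 days before fixation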;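 on nuclei count: percent of the per-plate median nuclei count of sample wells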). As to conditions: exon1htt(103Q)mCFP cell line, aggregate imaging, at 2 µM; inhibition of aggregation: stronger effect = higher value; nuclei count: measured here: cell count, toxicity.
Experiment [3] can be described thus: endothelial E-selectin expression blockers – imaging, HUVEC, immunofluorescence, MLSMR starter and 10KST1 sets, primary screen (AID 487;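 active means visually confirmed hit in the image check and inhibition above 20%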;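 on inhibition: signal is fraction of cell area covered by stained E-selectin grains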;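 on nuclei count: 100% = median nuclei count of all wells on the same plate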). As to conditions: HUVEC TNFalpha-induced E-selectin immunofluorescence imaging, at 2 µM; inhibition: stronger effect = higher value; nuclei count: measured here: cell number, toxicity.
In experiment [4] the target is Voltage-gated potassium channel subunit beta-2 (Rattus norvegicus) (UniProt P62483). Nature of the experiment: inhibitors of rat Kvbeta2 reductase activity – biochemical, NADPH fluorescence, primary screen (AID 622;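 active means fluorescence slope higher than the sample average by over 3 SD, cut at about -0.22 in these data, passing the limit was not always enough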;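 further: slope of raw intensity against log time taken from 70 to 1610 s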). The conditions noted are these: recombinant KvBeta, 4-cyanobenzaldehyde reduction, at 10 µM, stronger effect = higher value.
Experiment [5] shares this target. Nature of the experiment: enhancers of rat Kvbeta2 NADPH turnover – biochemical, NADPH fluorescence, primary screen (AID 623;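 active means NADPH fluorescence slope more negative than the mean of all samples by about 3 SD, 99.7% confidence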;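 further: fluorescence intensity change per second fitted from 20 to 320 s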). The conditions noted are these: Recombinant KvBeta, NADPH fluorescence decrease slope, 10 min; at 10 µM; stronger effect = lower value.
The target of experiment [6] is Alpha-2C adrenergic receptor (Homo sapiens) (UniProt P18825). Nature of the experiment: compounds altering alpha2C-coupled GIRK flux – cell-based, HEK293 alpha2C/GIRK1/2, thallium flux, primary screen (AID 624;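 active means fluorescence slope after compound addition differing from the mean of all screened samples at 99.7% confidence, in either direction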;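 further: slope of fluorescence ratio to pre-addition baseline per second over 15 to 24 s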). As to conditions: thallium flux BTC fluorescence, at 10 µM, actives lie on both sides.
The nature of experiment [7]: blockers of RIG-like receptor reporter activation – cell-based, Sendai virus stimulus, luciferase, 10K MLSCN set, TLR/RLR signaling modifier project, primary screen (AID 602276).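 Further: firefly luciferase from ISG56 promoter only with Renilla not read in this screen; 0% = Sendai virus plus DMSO and 100% = medium plus DMSO without virus.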 The conditions noted are these: HEK293 RL24 IRF3 luciferase reporter, at 10 µM, stronger effect = higher value. A general note: Reporter assays use an easily measured gene product as a stand-in for the process of interest.

Experiment [8] in a line: TLR3 IRF3 reporter activation blockers – cell-based, poly I:C stimulus, luciferase, 10K MLSCN set, primary screen (AID 602277;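 active means inhibition of the reporter signal at or above 50%; inactive means inhibition below 50%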). The conditions noted are these: HEK293-TLR3 RL24 IRF3 luciferase reporter, at 10 µM, stronger effect = higher value.

Active and inactive are the calls of the source.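 How the source made its calls, unless noted: active means inhibition at or above 50% at 10 µM; inactive means inhibition below 50%.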

Alpha-2C adrenergic receptor (Homo sapiens), sequence (P18825 whole entry, looked up): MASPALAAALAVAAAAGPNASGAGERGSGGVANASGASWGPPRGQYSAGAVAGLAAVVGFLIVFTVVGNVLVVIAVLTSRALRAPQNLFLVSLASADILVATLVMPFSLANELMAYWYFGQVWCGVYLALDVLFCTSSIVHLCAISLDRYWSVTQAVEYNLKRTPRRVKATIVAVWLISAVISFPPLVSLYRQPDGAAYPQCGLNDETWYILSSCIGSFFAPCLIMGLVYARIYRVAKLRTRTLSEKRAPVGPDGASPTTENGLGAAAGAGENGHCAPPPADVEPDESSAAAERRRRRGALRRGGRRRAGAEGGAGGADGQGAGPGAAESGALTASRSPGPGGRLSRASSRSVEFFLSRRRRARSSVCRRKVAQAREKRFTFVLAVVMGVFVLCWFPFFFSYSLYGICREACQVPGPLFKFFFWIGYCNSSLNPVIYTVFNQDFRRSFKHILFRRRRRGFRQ
Voltage-gated potassium channel subunit beta-2 (Rattus norvegicus), sequence (P62483 whole entry, looked up): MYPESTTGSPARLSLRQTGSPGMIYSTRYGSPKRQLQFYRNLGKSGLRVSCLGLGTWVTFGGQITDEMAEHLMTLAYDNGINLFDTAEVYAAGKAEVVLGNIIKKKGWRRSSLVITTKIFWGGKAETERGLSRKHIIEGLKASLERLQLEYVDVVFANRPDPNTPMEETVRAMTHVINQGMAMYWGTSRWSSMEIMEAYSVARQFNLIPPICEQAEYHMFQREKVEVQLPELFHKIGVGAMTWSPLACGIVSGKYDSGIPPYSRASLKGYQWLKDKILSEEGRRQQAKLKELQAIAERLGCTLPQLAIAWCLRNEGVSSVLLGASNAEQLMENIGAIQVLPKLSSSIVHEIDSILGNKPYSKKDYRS

A word on the inhibition: it is the change of the read-out against control, counted positive when it falls. `CCSc1ccccc1C(=O)Nc1cccc(OC)c1`: the cell count in experiment [1] turned out to be 421. Further, the inhibition in experiment [1] is 0.8% (inactive); in experiment [3], -1.4% (inactive); in experiment [7], -8.73% (inactive); in experiment [8], -15.7% (inactive). For the same compound, the inhibition of aggregation in experiment [2] is -0.9% (inactive). For the same compound, the nuclei count in experiment [2] is 112%; in experiment [3] it was 75%. Also, in experiment [4], the fluorescence slope is -0.539 (inactive). Besides, the NADPH fluorescence slope in experiment [5] is -8.4e-05 (inactive). Besides, the slope in experiment [6] was 0.00513 (inactive).

With `Cc1ccnc2c(N3C(=O)C4C5C=CC(C5)C4(C)C3=O)cccc12` (stereo not given), the cell count in experiment [1] stood at 630. Moreover, the inhibition in experiment [1] is -6.5% (inactive); in experiment [3], -13.1% (inactive); in experiment [7], 5.21% (inactive); in experiment [8], 28.5% (inactive). Further, in experiment [2], the inhibition of aggregation was -2.2% (inactive). Also, the nuclei count in experiment [2] was 94.9%; in experiment [3], 111%. Also, the fluorescence slope in experiment [4] was -0.556 (inactive). The NADPH fluorescence slope in experiment [5] was -1.1e-05 (inactive). Besides, the slope in experiment [6] is 0.00676 (inactive).

In the case of `COc1ccc(CCNC(=O)C2=COCCO2)cc1`, the cell count in experiment [1] was 596. The inhibition in experiment [1] is 4.2% (inactive); in experiment [3] it was 53.6% (active); in experiment [7], -14.5% (inactive); in experiment [8] it was -26.2% (inactive). In addition, the inhibition of aggregation in experiment [2] was 51.2% (active). The nuclei count in experiment [2] came to 90.3%; in experiment [3], 99.1%. Besides, the fluorescence slope in experiment [4] is -0.545 (inactive). Besides, in experiment [5], the NADPH fluorescence slope was -2.9e-05 (inactive). Besides, the slope in experiment [6] is 0.00546 (inactive).

On to `COCCNC(=O)Cn1cc2c(n1)CCCCC2`, for which, in experiment [1], the cell count came to 623. The inhibition in experiment [1] is 5.8% (inactive); in experiment [3] it was -23.5% (inactive); in experiment [7], 7.33% (inactive); in experiment [8], 31.3% (inactive). The inhibition of aggregation in experiment [2] is -19.8% (inactive). The nuclei count came out at 110% in experiment [2] and 98.4% in experiment [3]. In addition, the fluorescence slope in experiment [4] is -0.529 (inactive). Also, the NADPH fluorescence slope in experiment [5] was -8.7e-05 (inactive). Also, the slope in experiment [6] is 0.00598 (inactive).

Consider `COc1ccc(C(=O)CN2C3=NCCCN3c3ccccc32)cc1OC`, for which the cell count in experiment [1] came out at 335. Besides, the inhibition in experiment [1] was -3.1% (inactive); in experiment [3], 22.7% (inactive); in experiment [7], 10.4% (inactive); in experiment [8] it was 28.8% (inactive). The inhibition of aggregation in experiment [2] was -14.2% (inactive). Also, the nuclei count in experiment [2] amounted to 76.5%; in experiment [3], 93.6%. The fluorescence slope in experiment [4] is -0.475 (inactive). Also, the NADPH fluorescence slope in experiment [5] is -4.1e-05 (inactive). Moreover, in experiment [6], the slope is 0.00312 (inactive).

For the compound `Cc1noc(C)c1COc1cccc(C(=O)Nc2ccc(C#N)cc2)c1`, in experiment [1], the cell count worked out at 422. Also, the inhibition is 0.4% (inactive) in experiment [1], -15.6% (inactive) in experiment [3], 2.49% (inactive) in experiment [7] and -0.298% (inactive) in experiment [8]. Also, the inhibition of aggregation in experiment [2] is 3.1% (inactive). The nuclei count in experiment [2] was determined as 94.2%; in experiment [3], 106%. For the same compound, the fluorescence slope in experiment [4] was -0.455 (inactive). The NADPH fluorescence slope in experiment [5] was -4.9e-05 (inactive). Moreover, in experiment [6], the slope was 0.00473 (inactive).

On to `CCN(CC)CCOC(=O)c1ccc(NC(=O)COc2cc(=O)n(CC)c3ccccc23)cc1`, for which, in experiment [1], the cell count worked out at 386. The inhibition in experiment [1] is 6.7% (inactive); in experiment [3], -26.7% (inactive); in experiment [7], -1.28% (inactive); in experiment [8], -7.01% (inactive). For the same compound, the inhibition of aggregation in experiment [2] was -6.9% (inactive). Also, the results for the nuclei count in experiment [2] and in experiment [3] were 108% and 117%, respectively. For the same compound, the fluorescence slope in experiment [4] was -0.514 (inactive). Also, the NADPH fluorescence slope in experiment [5] is 4.9e-05 (inactive). In addition, the slope in experiment [6] was 0.00772 (inactive).

With `O=C(Nc1ccc(Br)c2cccnc12)c1ccc(Cn2cc(Cl)cn2)o1`, in experiment [1], the cell count is 357. Moreover, the inhibition in experiment [1] was 9.8% (inactive); in experiment [3] it was -76.7% (inactive); in experiment [7] it was -9.8% (inactive); in experiment [8] it was -11% (inactive). Also, the inhibition of aggregation in experiment [2] is 10.4% (inactive). Also, the nuclei count is 94.8% in experiment [2] and 99.5% in experiment [3]. Besides, in experiment [4], the fluorescence slope was -0.519 (inactive). Also, in experiment [5], the NADPH fluorescence slope is -3.6e-05 (inactive). For the same compound, in experiment [6], the slope was 0.00614 (inactive).

`CCn1nnc(NC(=O)c2ccccc2Br)n1`: in experiment [1], the cell count turned out to be 229. Also, the inhibition in experiment [1] is 10.3% (inactive); in experiment [3], 12.4% (inactive); in experiment [7], -19.8% (inactive); in experiment [8], -39.6% (inactive). The inhibition of aggregation in experiment [2] was 6.4% (inactive). The nuclei count in experiment [2] worked out at 66%; in experiment [3], 95.4%. Besides, the fluorescence slope in experiment [4] is -0.385 (inactive). Further, the NADPH fluorescence slope in experiment [5] is -5.5e-05 (inactive). The slope in experiment [6] is 0.00604 (inactive).

On to `Cc1ccc(N=C2NC(=O)CS2)c(C)c1`, for which the cell count in experiment [1] is 607. In addition, the inhibition in experiment [1] is 7.4% (inactive); in experiment [3], 59.4% (active); in experiment [7], 2.6% (inactive); in experiment [8], 21.7% (inactive). Also, in experiment [2], the inhibition of aggregation was 22.3% (inactive). In addition, the values for the nuclei count in experiment [2] and in experiment [3] were 95.2% and 76.3%, respectively. For the same compound, in experiment [4], the fluorescence slope was -0.47 (inactive). The NADPH fluorescence slope in experiment [5] was -2.8e-05 (inactive). Further, the slope in experiment [6] is 0.00603 (inactive).

(Values after PubChem BioAssay.)
